# Bioassay records as filed in PubChem BioAssay.
# DAX1 inh-1: inhibitors of human orphan nuclear receptor DAX1 (NR0B1); inhibition, % at 6.75 µM; HEK293 Gal4-DAX1 luciferase reporter, luminescence; hit rate 0.99% among 340,000; P51843; AID 504766;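 active means inhibition above the mean over all tested compounds plus 3 SD, cut at about 4.2% in these data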;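 further: inhibition shows as a rise in luminescence from relieved DAX1 repression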
# Target sequence (P51843 207-470 limits assumed): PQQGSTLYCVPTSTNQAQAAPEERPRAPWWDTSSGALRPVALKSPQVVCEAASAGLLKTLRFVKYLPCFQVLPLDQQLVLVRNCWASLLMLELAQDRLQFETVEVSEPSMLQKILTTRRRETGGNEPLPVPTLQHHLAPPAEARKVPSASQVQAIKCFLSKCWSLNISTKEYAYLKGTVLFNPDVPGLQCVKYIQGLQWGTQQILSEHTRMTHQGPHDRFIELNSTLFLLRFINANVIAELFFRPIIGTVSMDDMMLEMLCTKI
# ssDAF12 agonist: activates DAF-12 receptor from parasite S. stercoralis; AID 652126; HEK293 ssDAF-12/GRIP1 lit1-tk-luc reporter, luminescence; % of 3 µM dafachronic acid response; hit rate 1% among 370,000; activation, % at 6.8 µM;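 active means activation above the mean over all tested compounds plus 3 SD, cut at about 0.9% in these data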
# Wee1 degr inh: blocks degradation of human Wee1 kinase; P30291; HeLa Luc-Wee1K328M stability, luciferase luminescence; 100% = proteasome inhibitor MG132 effect; reporter increase, % at 5 µM; hit rate 1.2% among 220,000; AID 1321;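 active means activation above the mean of all tested compounds plus 3 SD, set per screening run, cut at about 8.8% in these data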;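 further: cells exposed to compound for 20 h before luminescence read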
# hgDAF12 agonist: hgDAF-12 agonism, primary luciferase screen | activation, % at 6.8 µM | HEK293 GAL4-hgDAF12 UAS-luciferase reporter, agonist luminescence; normalized to butyrate control | hit rate 1.8% among 370,000;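 active means activation above a cutoff set at the mean of all screened compounds plus 3 SD, cut at about 10% in these data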
# DAX1 inh-2: blocks DAX1 repression of SF-1 activated StAR promoter. HEK293T StAR-luciferase reporter, SF-1/DAX-1 repression relief. inhibition, % at 6.8 µM. hit rate 1.1% among 370,000. AID 652010;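 active means inhibition above the mean over all tested compounds plus 3 SD, cut at about 3.6% in these data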;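 further: higher inhibition means more luminescence from relief of DAX-1 repression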
# hcDAF12 agonist: H. contortus DAF-12 activation, primary screen | hit rate 1.4% among 370,000 | HEK293 hcDAF-12 lit1-tk-luc reporter, luminescence; 0% DMSO, 100% Δ7-dafachronic acid | activation, % at 6.8 µM;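 active means activation above the mean of all tested compounds plus 3 SD, cut at about 5.5% in these data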
# hgDAF12 ag: hgDAF-12 agonism, confirmation assay; shares compounds with hgDAF12 agonist; HEK293 GAL4-hgDAF12 luciferase reporter, agonist mode; percent of butyrate response; activation, % at 6.8 µM; hit rate 80% among 3,300; AID 743050;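 active means mean activation over triplicate wells above the hit cutoff derived from the earlier primary screen, cut at about 11% in these data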
# LXR ag 2: counter-screen for DAF-12 agonists: agonists of human LXR-beta | shares compounds with hgDAF12 agonist | HEK293 Gal4-LXR luciferase reporter, 24 h | activation, % at 6.8 µM | 3,300 tested, under 10 active | AID 743051;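 active means mean activation of the triplicate above a set limit carried over from the primary screen, none filed active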
# Hits are given with their value; n = inactive; x = no result given. A selection: hits, their analogues and other compounds. The true share with any hit is near 4.6%.
SMILES,DAX1 inh-1,ssDAF12 agonist,Wee1 degr inh,hgDAF12 agonist,DAX1 inh-2,hcDAF12 agonist,hgDAF12 ag,LXR ag 2
COC(=O)c1ccc(COn2nnc3ccccc32)cc1,n,n,n,17,n,n,14,n
c1ccc2c(c1)CN1C(=N2)COc2ccccc2C1c1nc2ccccc2[nH]1 (centres undefined),x,2.0,x,15,4.4,6.0,n,n
CN(C)CC1C2CCC(C2)C1O (centres undefined),n,n,x,n,n,n,x,x
CC1=Nc2ccccc2N=C(NC(=O)c2ccccc2)C1c1ccccc1 (centres undefined),n,n,n,19.2,n,n,n,n
CCOC(=O)C1(Cc2ccccc2Cl)CCN(C(=O)c2cnccn2)CC1,n,n,n,16.2,n,n,11.0,n
N#CCc1nc2n(n1)Cc1ccccc1-2,n,n,n,n,n,n,x,x
CC(/C=N/NC(=O)c1ccccn1)=C\c1ccco1,x,1.2,n,13.7,n,n,11.1,n
CS(=O)(=O)N1CCN(c2ccc(NC(=O)c3ccccc3)cc2)CC1,x,n,n,n,n,n,x,x
C/C(=N\NC(=O)c1cc(C)oc1C)c1ccc2c(c1)OCO2,n,n,n,n,n,n,x,x
COC(=O)c1ccc(-c2ccc(Cl)cc2)nc1C,n,n,n,14.5,4.3,n,20.0,n
Cc1sc2nc(C)n(/N=C/N(C)C)c(=O)c2c1C,n,n,n,n,n,n,x,x
NC(=S)N1OC[C@@H]2COc3ccc4ccccc4c3[C@@H]21,n,n,n,21,n,n,n,n
O=C1/C(=C/c2ccc(O)cc2)COc2ccccc21,n,n,x,15,n,n,12,n
CC1(C(=O)NS(=O)(=O)C2CC2)CCCN(C(=O)COCc2ccccc2)C1 (centres undefined),x,n,x,n,n,n,x,x
CO/C(N)=C(\C#N)N=Cc1ccccc1Cl,n,n,n,13.9,n,n,n,n
O=C(O)c1cccc2c1C(=O)N(c1ccccc1)C2,n,n,x,n,n,n,x,x
COc1ccc(C(=O)c2cc3cccc(OC)c3o2)cc1,n,n,n,19,n,n,14,n
O=C(N/N=C1\CC(c2ccccc2)Oc2ccccc21)c1ccc(O)cc1 (centres undefined),n,n,x,n,n,n,x,x
COc1ccc(/C=C/C2=Nc3ccccc3NC(C)(C)C2)cc1OC,n,1.0,n,16,n,n,n,n
CC1CCCCN1CCCNC(=O)c1ccc2nc(N3CCCCC3)sc2c1 (centres undefined),n,1.4,x,14,4.0,n,12,n
COc1ccc(NC(=O)c2cccc(F)c2)cc1Cl,n,n,n,n,n,n,x,x
O=C(CCN1CCC(c2ccccc2)C1)c1cccs1 (centres undefined),n,n,n,n,n,n,x,x
O=C(N/N=C/c1ccc(Cl)cc1)c1ccc2c(c1)OCO2,n,n,x,14,n,n,17,n
CCOC(=O)C1=C(N)c2ccccc2CC1C1CCCC1 (centres undefined),n,n,n,n,n,n,x,x
N#Cc1ccc(/C=C2\CC3(OC(=O)c4ccc(F)cc4)CCCN2C3)cc1 (centres undefined),x,n,x,n,n,n,x,x
SMILES,DAX1 inh-1,ssDAF12 agonist,Wee1 degr inh,hgDAF12 agonist,DAX1 inh-2,hcDAF12 agonist,hgDAF12 ag,LXR ag 2
O=C1CCc2cc(NS(=O)(=O)c3cc(F)ccc3F)cc3c2N1CC3,n,n,x,n,n,n,x,x
O=C(/C=C/c1ccccc1)N1CCC(c2ccccc2)C1 (centres undefined),n,n,n,13,n,n,16,n
O=C(N/N=C/C1CC=CCC1)c1ccc(Cl)cc1O (centres undefined),n,1.1,n,16.0,n,n,n,n
O=C(Nc1cccnc1)c1cc(-c2ccc(Cl)cc2)on1,n,n,n,n,n,n,x,x
Clc1ncnc2c1oc1ccccc12,n,1.6,n,19,n,6.2,16,n
COc1ccc(C(=O)Nc2nc3cc4c(cc3s2)OCO4)c(OC)c1,n,n,n,16.9,n,n,16.6,n
O=C(NC(=S)Nc1cccc2[nH]ncc12)c1ccccc1,n,n,n,22,n,n,16,n
Cc1ccc2[nH]c(C(=O)NCCN3CCCC3)cc2c1,n,n,x,n,n,n,x,x
O=C(Cn1cnc2c(nnn2Cc2ccc(F)cc2)c1=O)NCc1ccc(F)cc1,n,n,n,n,n,n,x,x
CC(NC(=O)c1cc2ccccc2o1)C(=O)O (centres undefined),n,n,n,n,n,n,x,x
Cc1ccc(S(=O)(=O)NN=C2C(=O)C3CCC2C3Cl)cc1 (centres undefined),n,n,x,n,n,n,x,x
CCC(=O)Nc1nc(-c2ccc3c(c2)OCCO3)cs1,n,n,n,19,n,n,16,n
CCOC(=O)C1(C)CCN1C(=O)c1cccc(C#N)c1 (centres undefined),x,n,x,n,n,n,x,x
COc1ccccc1N1CCN(c2ccc3ccccc3n2)CC1,n,n,x,14.4,n,6.0,14.8,n
COC(=O)C[C@H]1CC[C@@H]2[C@H](COc3ccc(NC(=O)c4cccc(Cl)c4)cc3C(=O)N2C)O1,x,n,x,n,n,n,x,x
CCN(CC(=O)Nc1c(F)cccc1F)C(=O)C1CC(=O)N(CCc2ccccc2)C1 (centres undefined),n,n,x,n,n,n,x,x
Cc1nc2ccc(NC(=O)CSc3ccccc3)cc2s1,n,n,x,13,n,n,17,n
CC(=O)Nc1cccc(-c2ccnc3c2CC(C(=O)NCc2ccco2)O3)c1 (centres undefined),x,n,x,n,n,n,x,x
COc1ccccc1S(=O)(=O)N(C)C[C@H]1OCc2cn(nn2)CCCC(=O)N([C@@H](C)CO)C[C@@H]1C,n,n,x,n,n,n,x,x
O=C(Nc1ccc(Cl)cc1)c1ccc2c(c1)OCO2,n,n,n,13.3,n,5.6,20.1,n
CSc1nc(-c2ccc(N(C)C)cc2)c(C#N)c(=O)n1C,n,n,n,14.3,n,n,n,n
Cc1ccc(C(=O)OCC(=O)Nc2cccc(S(=O)(=O)N3CCCCC3)c2)s1,n,n,x,n,n,n,x,x
O=C(Nc1ccc(CN2CCOCC2)cc1)c1cccc(F)c1,n,n,n,15,n,n,14,n
N#Cc1cc2cc3c(cc2nc1SCC(=O)N1CCCC1)OCCO3,n,x,x,x,x,x,x,x
CCC(C)CNC(=O)c1[nH]c(C(F)(F)F)nc1-c1ccccc1 (centres undefined),x,n,x,n,n,n,x,x
COc1ccc2nc(NC(=O)c3cccnc3SC)sc2c1,n,n,n,17.5,n,n,13.6,n
O=C(Nc1ccn(Cc2ccccc2)n1)c1ccc2c(c1)OCO2,n,n,n,15.7,n,n,n,n
